Screening results (PubChem)
PfHsp90 yeast 2: growth inhibition of yeast expressing Plasmodium Hsp90. S. cerevisiae expressing PfHsp90, BacTiter-Glo ATP, 48 h; yeast lacking PDR1 and PDR3 efflux regulators. inhibition, % at 9.4 µM. 310,000 tested, 0.32% active;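 active means every replicate shows inhibition above about 80%, whatever the replicate mean, limit read from the data; inconclusive means mean inhibition reaches the set limit but some replicate falls short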;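 further: 0% = DMSO neutral controls and 100% = 20 µM radicicol positive controls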
tim23-1 inh: tim23-1 yeast growth inhibition | S. cerevisiae tim23-1 growth, BacTiter-Glo luminescence, 24 h | inhibition, % at 20 µM | 330,000 tested, 1.3% active;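 active means growth inhibition of the mutant yeast at or above 50%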;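 further: temperature-sensitive mutant grown at 25 °C; plate controls were DMSO-treated mutant yeast for no effect and medium wells lacking yeast for full effect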
ATG4B inh: blocks human ATG4B protease cleavage of LC3 substrate; inhibition, % at 8.33 µM; ATG4B cleavage of LC3-PLA2, NBD-HPC fluorescence, 1 h; AID 504462; Q9Y4P1; 340,000 tested, 0.51% active; in the data active means inhibition above about 40%
Target sequence (Q9Y4P1 whole entry, looked up): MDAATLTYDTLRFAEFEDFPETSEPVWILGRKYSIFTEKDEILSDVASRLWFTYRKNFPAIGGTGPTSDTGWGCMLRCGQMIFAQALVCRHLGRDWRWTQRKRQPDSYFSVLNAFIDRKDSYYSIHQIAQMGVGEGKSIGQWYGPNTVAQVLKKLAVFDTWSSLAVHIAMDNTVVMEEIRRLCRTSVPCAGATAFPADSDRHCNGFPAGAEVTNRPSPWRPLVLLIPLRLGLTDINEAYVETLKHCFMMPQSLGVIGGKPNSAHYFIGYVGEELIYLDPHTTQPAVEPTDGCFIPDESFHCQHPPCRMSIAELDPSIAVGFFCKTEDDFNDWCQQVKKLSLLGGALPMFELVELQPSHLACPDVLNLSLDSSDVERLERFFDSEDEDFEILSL
TIM10 inh: inhibits growth of TIM10 yeast strain. S. cerevisiae TIM10 strain growth, BacTiter-Glo luminescence, 24 h. inhibition, % at 10 µM. 330,000 tested, 1.4% active;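 active means inhibition of 40% or more at the single tested concentration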;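 further: wild-type TIM10 isogenic control strain grown at permissive 25 °C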
tim10-1 inh: tim10-1 yeast growth inhibition; S. cerevisiae tim10-1 ts strain growth, BacTiter-Glo, 24 h; inhibition, % at 20 µM; 330,000 tested, 2.2% active; AID 463190;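 active means inhibition of at least 40%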;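 further: mutant grown at 25 °C; 0% = DMSO wells with yeast and 100% = wells holding no yeast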
SKKanGAS inh: inhibitors of SKKanGAS S. pyogenes growth in kanamycin (SK-promoter or general growth effect); BacTiter-Glo, 6 h; inhibition, % at 7.5 µM; 300,000 tested, 1.3% active; AID 1662;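 active means mean replicate score, as percent of positive control median, at least 50; inconclusive means mean below 50 but one replicate at or above 50; inactive means mean and every replicate below 50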;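 further: strain carries kanamycin resistance gene driven by streptokinase promoter and grows in 40 µg/ml kanamycin; loss of luminescence reflects streptokinase promoter inhibition or plain growth inhibition; 0% = median of DMSO wells and 100% = positive control at its reference dose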
tim10-1 confirm: tim10-1 yeast growth inhibition, confirmed | shares compounds with tim10-1 inh | S. cerevisiae tim10-1 ts strain growth, BacTiter-Glo, 24 h | inhibition, % at 20 µM | 7,400 tested, 56% active | AID 463213;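 active means inhibition of yeast growth at or above a set limit in either of two repeat tests at 20 µM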;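 further: tim10-1 mutant grown at permissive 25 °C to find synthetic lethal compounds; 0% = DMSO yeast wells and 100% = medium wells without yeast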
* hit, by the source's call; u = inconclusive; x = no result shown. This is a sample that favours compounds with a hit; in the whole collection about 4.7% have one here.

SMILES	PfHsp90 yeast 2	tim23-1 inh	ATG4B inh	TIM10 inh	tim10-1 inh	SKKanGAS inh	tim10-1 confirm
COc1cc(C(=O)N2CCN(Cc3ccccc3C(F)(F)F)CC2)cc(OC)c1OC	-2	27	1	24	43*	-4	24
COc1cc2c(C(=O)N3CCN(C)CC3)c(C)n(-c3ccccc3)c2cc1Br	-15	21	13	20	50*	-7	27
CC(=O)Nc1ccc(C(=O)Nc2nc(-c3ccccn3)cs2)cc1	13	8	-1	-8	0	6	x
Cc1cc(C)n(-c2ccc(C(=O)NC(C)C)cc2)n1	x	11	1	5	-4	-2	x
COc1ccccc1N(C)S(=O)(=O)c1ccc(C(=O)Nc2cccc(Br)c2)cc1	-2	36	-8	36	15	x	x
O=[N+]([O-])c1ccc(Cl)c2cccnc12	-1	5	-4	-7	8	-2	x
O=C(NC1CCCC1)C(c1ccncc1)N(C(=O)c1ccco1)c1ccc(F)c(Cl)c1 (stereo not given)	6	7	-2	-11	7	1	x
Oc1ccc(Nc2ccnc3cc(Cl)ccc23)cc1	7	2	-2	-5	9	1	x
Cc1nn(-c2ccccc2)c(N)c1C(O)(C(F)(F)F)C(F)(F)F	-2	3	-12	-2	2	8	x
COc1ccc(CNc2nc3ccccc3n2Cc2ccc(C)cc2)cc1OC	30	19	-12	12	1	-8	x
Cc1cccc(N2CCN(S(=O)(=O)c3ccc4c(c3)OCCO4)CC2)c1C	1	37	18	12	46*	3	32*
Cc1cc(N2CCN(C)CC2)ccc1NC(=O)c1c2c(nc3ccccc13)CCN(Cc1ccccc1)C2	15	-8	-5	11	2	-26	x
CC(C)(C)C(=O)Nc1ccccc1C(=O)Nc1cccnc1	3	2	7	-16	10	-7	x
CC(=O)NC(c1ccc(C)cc1)c1cc([N+](=O)[O-])c2cccnc2c1O (stereo not given)	-17	-13	-10	25	37	u	x
COc1ccc(-n2c(Cc3cccn3C)nnc2SCC(=O)NC2CCCC2)cc1	0	18	3	15	20	-5	x
CC(C)(C)n1nnnc1C(c1cccnc1)N1CCN(c2cccc(C(F)(F)F)c2)CC1 (stereo not given)	18	-83	-1	-51	-26	2	x
COc1cc(NC(=S)Nc2ncccc2C)cc(OC)c1OC	x	20	1	27	37	-7	x
Cc1nc(CN2CCN(S(=O)(=O)c3c(Cl)cc(Br)cc3Cl)CC2)cs1	x	45	-9	33	49*	x	44*
CCN1c2cccc3cccc(c23)S1(=O)=O	-10	-7	5	4	13	-4	x
CCCc1cc(-c2n[nH]c(=S)n2C(C)c2ccccc2)cs1 (stereo not given)	-114	45	8	14	48*	9	19
O=[N+]([O-])c1cccnc1Sc1ccccc1Cl	15	10	2	15	13	-5	x
Cn1cc(C(=O)NCCN2CCN(c3cccc(Cl)c3)CC2)c2c3ccccc3n(C)c2c1=O	-47	26	21	13	46*	10	14
CC12C(=O)N(c3cccc(OC(=O)c4ccco4)c3)C(=O)C1C1c3ccccc3C2c2ccccc21 (stereo not given)	x	39	-2	20	42*	4	25
C/C(CCC12CC3CC(CC(C3)C1)C2)=N\NC(N)=S	10	45	-4	4	58*	0	-11
COc1cccc(C(=O)Nc2ccc(N3CCN(C(=O)c4cccs4)CC3)cc2)c1	-15	37	-2	25	19	-1	x
SMILES	PfHsp90 yeast 2	tim23-1 inh	ATG4B inh	TIM10 inh	tim10-1 inh	SKKanGAS inh	tim10-1 confirm
O=C(c1cc2ccccc2oc1=O)N(Cc1cccs1)Cc1ccccc1Cl	14	24	1	20	27	34	x
CCOc1cccc(/C=N/Nc2ccc(S(=O)(=O)N(CC)CC)cn2)c1O	-11	20	-18	28	41*	91*	27
Cc1ccccc1S(=O)(=O)Cc1ccc(C(=O)NCCCN2CCCC(C)C2)o1 (stereo not given)	36	22	-4	21	23	-1	x
CCOc1ccccc1N1CCN(C(=O)[C@@H]2CCCN2C2=NS(=O)(=O)c3ccccc32)CC1	2	15	-57	10	10	x	x
COc1ccc(N2CCN(C(=O)c3ccc(NC(=O)C4=CSCCO4)cc3)CC2)cc1	19	34	-1	20	43*	13	29*
CCn1c(-c2csc3c2CCC(C)C3)n[nH]c1=S (stereo not given)	6	45	5	24	48*	-17	14
COc1cccc(-c2nc3ccccc3c(=O)o2)c1	-2	36	-2	29	48*	10	42*
Nc1nc(-c2ccccc2)c(-c2ccc([N+](=O)[O-])cc2)s1	1	38	-4	26	46*	-1	16
COC(=O)c1cccnc1-n1c(=O)c2cccnc2n(Cc2ccc(Cl)cc2)c1=O	x	45	7	38	49*	3	37*
Cc1ccc(-c2csc3nc[nH]c(=O)c23)cc1C	-7	39	2	22	41*	-3	27
COc1ccc(Sc2cnn(-c3ccccc3)c(=O)c2Cl)cc1	1	45	-9	28	48*	-4	45*
Cc1nn(-c2ccccc2)c(Cl)c1/C=N/NC(=O)OC(C)(C)C	1	39	-2	-8	44*	-4	21
CC1=C(C#N)C(c2ccc(O)cc2)C2=C(CC(C)(C)CC2=O)N1 (stereo not given)	-1	2	-1	5	11	0	x
COc1ccccc1NC(=S)NC(=O)c1ccc(-c2ccc(Cl)cc2)o1	-14	8	-13	9	17	-13	x
CCn1c(=O)cc(OCC(=O)NC2CC2)c2ccccc21	1	-10	3	11	12	-7	x
O=C(NCCNC(=O)c1cnccn1)c1ccc(Cl)cc1	19	-8	0	-15	-9	-17	x
CCOC(=O)c1ccc(C(=O)NNC(=O)C2C3C=CC(C3)C2C(=O)O)cc1 (stereo not given)	-3	18	0	-5	3	x	x
Cc1ccc(S(=O)(=O)/N=C2/C=C(C3C(=O)CC(C)(C)CC3=O)C(=O)c3ccccc32)cc1	0	27	1	17	41*	28	29
COc1cc(/C=N/O)cc(Br)c1OCc1ccc(Cl)cc1	6	-5	5	20	44*	4	28
CC(C)CNc1nc(NC(C)(C)C)nc(Oc2ccc(=O)[nH]n2)n1	18	-12	1	5	4	-4	x
c1ccc(CNc2ncnc3sc4c(c23)CCCC4)nc1	13	42	-6	-7	45*	3	36*
COc1ccc(-n2c(C)cc(/C=C3\SC(=S)NC3=O)c2C)cc1	1	6	22	-17	12	17	x
